Data on 90 molecules can be found in PubChem BioAssay AID440 (NMMLSC, 2006).

In all, about 24,000 compounds went through this assay and about 180 (0.75%) were called active. The sample as a whole holds a higher share of actives than the screen did. Unmarked numbers belong to inactive results. Cut-off read from the data, not from the text of the source: active = inhibition above about 30%; inconclusive = no clear call, values can overlap the other calls; inactive = below that.

Sequence of fMet-Leu-Phe receptor (Homo sapiens) (P21462 whole entry, looked up): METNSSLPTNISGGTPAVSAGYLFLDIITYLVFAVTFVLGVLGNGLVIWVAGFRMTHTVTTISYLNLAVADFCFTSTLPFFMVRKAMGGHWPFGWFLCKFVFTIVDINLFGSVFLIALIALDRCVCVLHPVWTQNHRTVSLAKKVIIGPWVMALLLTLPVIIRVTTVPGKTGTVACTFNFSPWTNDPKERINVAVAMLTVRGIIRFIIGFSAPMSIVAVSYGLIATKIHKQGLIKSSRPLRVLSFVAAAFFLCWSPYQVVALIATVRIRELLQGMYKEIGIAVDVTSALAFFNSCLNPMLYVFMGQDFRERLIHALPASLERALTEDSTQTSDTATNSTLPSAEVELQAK

This test concerns the target fMet-Leu-Phe receptor (Homo sapiens) (UniProt P21462). As to the kind of experiment: small molecules displacing FPR fluorescent ligand – cell-based, FPRL1 counter-screen, flow cytometry, primary screen (AID 440).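 Note: 0% = buffer wells and 100% = receptor blocker peptide wells.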 To be noted: FPR-expressing cells, fluorescent ligand binding, hits give high values, concentration not given here. (In general: Counterscreens check selectivity or assay interference.)
Consider `COc1ccccc1N1CCN(C(=O)c2c(-c3c(Cl)cccc3Cl)noc2C)CC1`, for which the inhibition was 6.9%.

For the molecule `CCOC(=O)N1CCN(C(=O)CSc2nnc(-c3c[nH]c4ccccc34)n2CCOC)CC1`, the inhibition was 8.4%.

Turning to `Cc1cccc(-n2nc3c(c2NC(=O)c2ccc(Br)o2)CSC3)c1C`, the inhibition is 6.4%.

Regarding `CCn1ncc(Br)c1C(=O)Nc1cc(C)ccc1F`, the inhibition is 0.8%.

As for `CCOC(=O)N1CCN(C(=O)C2CC(c3ccc(F)cc3)=NO2)CC1` (stereo not given), the inhibition is 9.4%.

As for `O=C(O)C1CCCCC1C(=O)Nc1ccc(Cl)cc1` (stereo not given), the inhibition was -10.1%.

Consider `COc1ccc(Cn2nnc3c(=O)[nH]c(C4CCN(C(=O)c5ccccc5Cl)CC4)nc32)cc1`, for which the inhibition is -0.8%.

In the case of `COC(=O)c1cc(S(=O)(=O)NC2CCN(Cc3ccccc3)CC2)cn1C`, the inhibition was -4.4%.

On to `COc1cc(C2C(C(=O)c3ccc(C)o3)=C(O)C(=O)N2Cc2cccnc2)ccc1O` (stereo not given), for which the inhibition was 40.6% (active).

For the molecule `CCOC(=O)CSc1nc2c(c(=O)n(C)c(=O)n2C)n1Cc1ccccc1F`, the inhibition is 4.7%.

As to `O=C(CS(=O)(=O)c1cn(Cc2ccc(Cl)cc2)c2ccccc12)N1CCOCC1`, the inhibition was 15%.

For the molecule `CN(C)CCCNC(=O)c1ccc2[nH]c3ccccc3c2c1`, the inhibition was 3.7%.

With `Cc1cc(Nc2cccc(F)c2)n2ncnc2n1`, the inhibition was -3.6%.

Regarding `Cc1onc(-c2ccccc2Cl)c1C(=O)NCCn1ccc2ccccc21`, the inhibition was 5.6%.

As to `COc1cccc(-n2cc(C(=O)O)c3ccccc3c2=O)c1`, the inhibition is -2.1%.

Turning to `Cc1ccc(NC(=O)c2nc[nH]c2C(=O)N2CCCCC2)c(C(=O)c2ccccc2)c1`, the inhibition is -3.6%.

Take `O=C(CN1C(=O)COc2ccccc21)Nc1ccc(F)cc1`: the inhibition is 4.3%.

Consider `COc1cc(C2C(C(=O)c3ccc(C)o3)=C(O)C(=O)N2CCc2ccccc2)ccc1O` (stereo not given), for which the inhibition was 69.9% (active).

With `COc1cc(C2C(C(=O)Nc3ccccc3OC)=C(C)Nc3ncnn32)ccc1O` (stereo not given), the inhibition was -6.4%.

As for `CCOc1cccc(-c2nnc3sc(COc4ccc(OC)cc4)nn23)c1`, the inhibition was -4.8%.

Turning to `CC(=O)c1cccc(S(=O)(=O)N2CCC(n3nnc4cc(F)ccc43)CC2)c1`, the inhibition was 9.5%.

`CCOc1ccc(Cn2nnc(C(=O)Nc3ccc(OC)cc3OC)c2N)cc1`: the inhibition was -3.7%.

In the case of `CSc1sc(C)cc1C1C(C#N)=C(N)N(c2cccnc2)C2=C1C(=O)CCC2` (stereo not given), the inhibition is 4.3%.

For the molecule `Cc1ccc(C)c(S(=O)(=O)n2cnc3ccccc32)c1`, the inhibition was -0.2%.

On to `CCC1Oc2ccc(Cl)cc2N(CC(=O)O)C1=O` (stereo not given), for which the inhibition is 4.3%.

On to `CCOC(=O)c1oc2c(CN3CCN(C)CC3)c(O)ccc2c(=O)c1-c1ccc(Br)cc1`, for which the inhibition is -5.9%.

Turning to `CCCCCCn1c(CN2CCCCC2)nc2c1c(=O)n(C)c(=O)n2C`, the inhibition is -5.5%.

Turning to `CCOC(=O)c1cc(NC(=O)SCC(=O)O)c(C)nc1C`, the inhibition is 3.8%.

Regarding `COc1ccc(CNC(=O)C2CCN(S(=O)(=O)N3CCOCC3)CC2)cc1`, the inhibition is -0.9%.

For `Cn1c(=O)n(C)c2cc(CNc3ccc(N4CCOCC4)c(C(=O)O)c3)ccc21`, the inhibition is 0.5%.

As to `O=C(CSc1nnc(Cn2cnc3ccccc32)o1)c1ccccc1`, the inhibition is 1.9%.

With `O=C(Cn1nc(Cc2cccnc2)c2ccccc2c1=O)NCC1CCCO1` (stereo not given), the inhibition is 0.4%.

As for `CCOC(=O)Cn1c(N)c(C(=O)OC)sc1=S`, the inhibition was 1.5%.

As to `CCCCOCCCNC(=O)c1ccccc1OCC`, the inhibition was 1.4%.

Take `CN1CCN(CCCNC(=O)c2cc3c(=O)oc4ccccc4c3s2)CC1`: the inhibition was -0.9%.

For the molecule `CCOc1ccc(OCC)c(NC(=O)CN(C)S(=O)(=O)c2cccc3nsnc23)c1`, the inhibition is -0.8%.

Consider `COc1ccc(OC)c(NC(=O)CCN2CCC(C)CC2)c1`, for which the inhibition is -5.8%.

In the case of `CCCn1nnc2sc3c(c2c1=O)CCC(C)C3` (stereo not given), the inhibition was 0.2%.

As for `COc1ccc(NC(=O)c2c(SC)nsc2SC)cc1`, the inhibition is 2.1%.

Take `CCOC(=O)c1nnn(-c2nc(OC)nc(N(C)C)n2)c1-c1ccccc1`: the inhibition was -0.2%.

With `CCOC(=O)N1CCN(C(=O)c2cc3c(-c4ccc(Cl)cc4)nn(C)c3s2)CC1`, the inhibition was 8.5%.

Consider `CCOC(=O)c1c(C)c(C(=O)NCCc2ccc(S(N)(=O)=O)cc2)c(C)n1CC`, for which the inhibition was -11.9%.

Consider `Cc1ccc2cccc(O)c2[n+]1[O-]`, for which the inhibition is 0.7%.

As to `CC(=O)C1=C(O)C(=O)N(c2ccc(S(N)(=O)=O)cc2)C1c1ccccc1F` (stereo not given), the inhibition was -10.4%.

As to `CCOC(=O)Cn1c(CN(Cc2ccccc2)Cc2ccccc2)nc2c1c(=O)[nH]c(=O)n2C`, the inhibition is -0.1%.

Take `COc1ccccc1CNC(=O)CCn1c(=O)sc2ccccc21`: the inhibition is 1.8%.

`CCCC(NC(=O)c1ccccc1)c1nc2ccccc2n1Cc1ccc(C(=O)OC)o1` (stereo not given): the inhibition is 24.2%.

In the case of `COc1ccc(-c2ccc(Nc3ccc(S(=O)(=O)N4CCCC4)cc3)nn2)cc1OC`, the inhibition was -6.4%.

Take `O=C1CCC(Cc2ccccc2)N1` (stereo not given): the inhibition was 1.5%.

For the molecule `COc1ccc(C(=O)Nc2nncs2)c(OC)c1`, the inhibition is 5.3%.

As for `COc1ccc(/C(O)=C2/C(=O)C(=O)N(CC3CCCO3)C2c2ccc(OC)c(OC)c2)cc1` (stereo not given), the inhibition is 0.3%.

`COc1ccc(/C(O)=C2/C(=O)C(=O)N(CCCN(C)C)C2c2ccccc2)cc1OC` (stereo not given): the inhibition was -8.5%.

`CCOC(=O)c1ccc(CS(=O)c2ccc(Cl)cc2)o1` (stereo not given): the inhibition was -1.1%.

`CC1CCN(c2oc(-c3ccccc3F)nc2C#N)CC1`: the inhibition was -10.3%.

`O=C(NCCCN1CCN(C2CCCCC2)CC1)Nc1ccccc1C(F)(F)F`: the inhibition was 1.3%.

Take `Cc1cccc(N2C(=O)SC(N(CC(=O)O)c3cccc(C)c3)C2=O)c1` (stereo not given): the inhibition is 76.8% (active).

On to `Cn1c(=O)cc(OCCCC(=O)N2CCN(c3ccccn3)CC2)c2ccccc21`, for which the inhibition was -0.8%.

`c1ccc(Cc2nn3c(Cn4cnc5ccccc54)nnc3s2)cc1`: the inhibition was 4.2%.

For the molecule `Cc1sc(NC(=O)C2C3CCC(O3)C2C(=O)O)c(C(=O)OC(C)C)c1-c1ccc(Cl)cc1` (stereo not given), the inhibition was 6.3%.

Consider `Cc1cc(Nc2ccc(Br)cc2F)n2ncnc2n1`, for which the inhibition was -4.7%.

As for `COCCNC(=O)Cn1cc2c(n1)CCCCC2`, the inhibition is -5.5%.

In the case of `CCN(CC)S(=O)(=O)N1CCC(C(=O)NC(C)CCc2ccccc2)CC1` (stereo not given), the inhibition is -9.4%.

For the molecule `O=C(C1=C(O)C(=O)N(Cc2ccccc2)C1c1ccco1)c1ccco1` (stereo not given), the inhibition is 43.1% (active).

`CCOC(=O)c1oc2ccccc2c1NC(=O)c1cccs1`: the inhibition is -2.1%.

For `COc1ccc2c(CC(=O)Nc3nnc(C4CC4)s3)coc2c1`, the inhibition was -3.4%.

Regarding `CCCCc1nc2c(=O)[nH]c3ccccc3c2o1`, the inhibition was -2.1%.

On to `CC(C)OC(=O)c1cc(NC(=O)C2C3CCC(O3)C2C(=O)O)cc(C(=O)OC(C)C)c1` (stereo not given), for which the inhibition was 39.8% (active).

As to `Cn1c(C(=O)N2CCC(C(N)=O)CC2)cc2c(=O)n(C)c3ccccc3c21`, the inhibition was -1%.

For the molecule `CCCS(=O)(=O)N1CCC(C(=O)NCCCN(C)Cc2ccccc2)CC1`, the inhibition is -2.3%.

Consider `CCOC(=O)Cn1c2c(c(-c3ccccc3OC)cc1=O)CCCC2`, for which the inhibition is 10.1%.

Take `CCn1ncc(C2=NOC(C(=O)Nc3ccccc3C(=O)OC)C2)c1C` (stereo not given): the inhibition was 5.9%.

As for `CCOC(=O)CN1CC23C=CC(O2)C(C(=O)Nc2ccc(F)cc2)C3C1=O` (stereo not given), the inhibition is -4.5%.

`COC(=O)c1ccc(CSc2ccccc2C)o1`: the inhibition is 0.5%.

Consider `CCC(C(=O)Nc1ncccn1)(C(F)(F)F)C(F)(F)F`, for which the inhibition is -1.6%.

Regarding `COc1ccc(CC(NC(C)=O)C(=O)NC2CCN(C(=O)Nc3ccc(C#N)cc3)CC2)cc1OC` (stereo not given), the inhibition was 13.5%.

Take `CCCCOc1ccc(C(=O)NCc2ccco2)cc1`: the inhibition is 0.1%.

`CCn1ncc(C2=NOC(C(=O)N3CCN(c4ccccc4)CC3)C2)c1C` (stereo not given): the inhibition was -5.6%.

With `CCOC(=O)c1ccc(-n2c(C)nc3c(cnn3-c3ccccc3C)c2=O)cc1`, the inhibition was -9.5%.

`CCOc1ccc(CC(=O)Nc2ccc(S(=O)(=O)Nc3cc(C)on3)cc2)cc1OCC`: the inhibition was -0.6%.

`Cc1cc(=O)oc(C)c1C(=O)NCc1ccc(F)cc1`: the inhibition was -12.6%.

With `O=C1C(=O)N(CCN2CCOCC2)C(c2ccccn2)/C1=C(/O)c1ccc(Cl)cc1` (stereo not given), the inhibition is 13.6%.

Regarding `Cc1ccc(NC(=O)CN(C)S(=O)(=O)c2cnc[nH]2)cc1C`, the inhibition is -11.5%.

With `Cc1nc(C)c(C(=O)Nc2cccc(C)c2C)o1`, the inhibition is 3%.

With `O=C(C1CCN(S(=O)(=O)c2cccs2)CC1)N1CCCCCC1`, the inhibition was 2.5%.

On to `COc1ccc(-c2nc(CS(=O)CC(=O)NCc3cccnc3)c(C)o2)cc1OC` (stereo not given), for which the inhibition was 7.2%.

In the case of `O=C(O)CC(c1ccccc1)n1cnnn1` (stereo not given), the inhibition was -4.6%.

For `Cn1cccc1Cc1nnc(SCC(=O)NCc2ccc3c(c2)OCO3)n1CCc1ccccc1`, the inhibition is 4.8%.

As for `Nc1ccc(-n2nncc2-c2ccco2)cc1`, the inhibition is 3%.

As to `COc1cc(C2C(C#N)=C(C)NC3=C2C(=O)CC(C)(C)C3)ccc1O` (stereo not given), the inhibition was 4.9%.

On to `Cc1cc(C)nc(-n2nc(C)cc2NC(=O)c2ccc(Br)o2)n1`, for which the inhibition was -6.1%.

In general, inhibition refers to the relative decrease from the control value, in per cent.
